This is part of a sample that, as a whole, favours compounds with a hit. Of some 79,000 tested, about 15% had one in any assay. Active and inactive are the calls of the source. Rule as the data show it: active = growth inhibition above about 70%; inactive = the rest.
How the values were obtained:
[1] = NCI Yeast Anticancer Drug Screen. Data for the rad50 strain (AID 155);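 also: 0% = growth of vehicle-only cultures of the same strain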; settings: S. cerevisiae rad50 strain growth inhibition; at 50.0 µM; hits give high values
Procedure, shortened: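 Genetically altered yeast (DNA repair pathway); compound treatment; growth inhibition vs vehicle ctrl.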

[2] = NCI Yeast Anticancer Drug Screen. Data for the mec2-1 strain (AID 157); settings: S. cerevisiae mec2-1 strain, at 50.0 µM, hits give high values
Procedure, shortened: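 Test agents were screened against the mec2-1 yeast strain, with defined DNA repair or cell cycle alteration. Growth was scored as inhibition against vehicle-only controls.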

[3] = NCI Yeast Anticancer Drug Screen. Data for the sgs1 mgt1 strain (AID 161);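 also: 0% = growth of cultures given vehicle only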; settings: S. cerevisiae sgs1 mgt1 strain, at 50.0 µM, hits give high values
Procedure, shortened: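 Inhibition of yeast growth, normalised to vehicle-treated controls, is reported for a strain bearing genetic alterations in DNA damage repair.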

[4] = NCI Yeast Anticancer Drug Screen. Data for the cln2 rad14 strain (AID 165);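 also: 0% = growth equal to vehicle treated cultures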; settings: S. cerevisiae cln2 rad14 strain, at 50.0 µM, hits give high values
Procedure, shortened: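 Growth of compound-exposed yeast (cln2 rad14 genotype) measured and expressed as inhibition relative to vehicle.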

[5] = NCI Yeast Anticancer Drug Screen. Data for the bub3 strain (AID 167); settings: S. cerevisiae bub3 mutant strain, at 50.0 µM, hits give high values
Procedure, shortened: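 Yeast carrying a defined mutation is treated with each compound, and growth is compared with that of vehicle-exposed cells to give inhibition.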

[6] = NCI Yeast Anticancer Drug Screen. Data for the mlh1 rad18 strain (AID 175); settings: S. cerevisiae mlh1 rad18 strain growth inhibition; at 50.0 µM; hits give high values
Procedure, shortened: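 In this whole-cell yeast screen, a strain with altered DNA damage repair is challenged with compound, and its growth is measured against matched vehicle-treated controls.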

Measured: growth inhibition

O=C1NC2(CCCCC2)N=C2C(Cl)CCCC12Cl (configuration not stated)
inactive: [1] -22.1% | [2] -24.5% | [3] -0.7% | [4] 21% | [5] -1.85% | [6] -8.8%

c1ccc(-c2nnc(-c3ccccn3)c3c2C[C@@H]2C[C@@H]4Cc5c(-c6ccccn6)nnc(-c6ccccn6)c5[C@@H]4[C@H]32)nc1
inactive: [1] -4.95% | [2] 0.1% | [3] -16.4% | [4] 9.25% | [5] 10.3% | [6] -17.4%

C=CCOC(=O)c1ccco1
inactive: [1] 5.6% | [2] -6.3% | [3] 2.35% | [4] -1.4% | [5] 0.45% | [6] 2.05%

O=C(Oc1c(Cl)c(Cl)c(Cl)c(Cl)c1Cl)c1ccc([N+](=O)[O-])cc1
inactive: [1] -27.6% | [2] -1.55% | [3] -26.6% | [4] -49% | [5] 3.9% | [6] -9.25%

c1ccc2cc3c(NC4=NCCO4)cccc3cc2c1
inactive: [1] -2.8% | [2] 5.9% | [3] -2.7% | [4] 22.4% | [5] 33.1% | [6] 16.2%

CCc1c(O)c2c(c(O)c1C(C)=O)C(=O)c1c(cc(O)c(C(=O)O)c1C(=O)O)C2=O
inactive: [1] -3.15% | [2] 9.8% | [3] 24.2% | [4] 10.2% | [5] 20.3% | [6] 12.8%

CCN(CC)C(=S)N1CCCCC1
inactive: [1] 10.2% | [2] -14.6% | [3] -14.2% | [4] -65.4% | [5] -15.9% | [6] -7.25%

CC[N+](C)(CC)CC[N+]1(C)CCCCCCC1
inactive: [1] 12.9% | [2] 5.45% | [3] 5.8% | [4] -40.6% | [5] 10.4% | [6] 15.6%

O=C1C=CC(Nc2ccc(Cl)c(Cl)c2)C1Nc1ccc(Cl)c(Cl)c1 (configuration not stated)
inactive: [1] 39.5% | [2] 36.1% | [3] 42.8% | [4] 28.6% | [5] 26.7% | [6] 45%

CC1(C#N)N(C(=O)c2ccccc2)c2ccccc2N1C(=O)c1ccccc1
inactive: [1] 18.6% | [2] 50.2% | [3] 46.2% | [4] 27.2% | [5] 36% | [6] 24.9%

O=C1OC(=O)c2c(Cl)c(Cl)c(Cl)c(Cl)c21
inactive: [1] 8.55% | [2] -0.15% | [3] 23.9% | [4] -34.9% | [5] -6.25% | [6] 2.5%

CC12CCC(O)CC1=CCC1C2CCC2(C)C1CC1=CC(C#N)C(=O)NC12O (configuration not stated)
inactive: [1] 3.55% | [2] 6.85% | [3] 1.35% | [4] -65.4% | [5] -0.3% | [6] 17.2%

c1ccc(C2=Nc3ccccc3N=C3CCCC32)cc1 (configuration not stated)
inactive: [1] 45.2% | [2] 22.6% | [3] 3.3% | [4] 10.6% | [5] 21.4% | [6] 58.7%

C=CCNC(=S)N/C=C\c1c(C(=O)O)cc([N+](=O)[O-])cc1[N+](=O)[O-]
inactive: [1] -7.85% | [2] -24.1% | [3] -31.2% | [4] -23.2% | [5] 3.2% | [6] 5.6%

CC(/C=C1\N=C(c2ccccc2)OC1=O)=C\c1ccccc1
inactive: [1] -40% | [2] -22.1% | [3] -33.5% | [4] 9.2% | [5] -35.4% | [6] -28.9%

CC1(C)CCCC/C1=N\NC(N)=O
inactive: [1] -12.6% | [2] -20.4% | [3] -8% | [4] -6.15% | [5] -9.6% | [6] -14.8%

OC(CCN1CC2CCC(CC2)C1)(Cc1ccccc1)c1ccc(F)cc1 (configuration not stated)
inactive: [1] -3.8% | [2] -7.9% | [3] 23.1% | [4] -5.15% | [5] 22.6% | [6] -7.25%

CC(N)C(c1ccccc1)c1ccccc1 (configuration not stated)
inactive: [1] 19.5% | [2] 15.8% | [3] 7.15% | [4] 11.3% | [5] 33.6% | [6] 19.4%

CCCCCC(N)C(=O)O (configuration not stated)
inactive: [1] 1.7% | [2] 6% | [3] -14.5% | [4] -22.1% | [5] -2.35% | [6] -17.9%

c1nc2c([nH]1)CNCC2
inactive: [1] -3.05% | [2] -11.2% | [3] -9.05% | [4] -65.7% | [5] -12.2% | [6] 5%

CCCCCCCCCCCCP(=O)(O)O
inactive: [1] -8.2% | [2] -24.1% | [3] -19.9% | [4] -9.65% | [5] 6.35% | [6] -10.9%

ClCCOCCOc1ccccc1Cl
inactive: [1] -24% | [2] -13.8% | [3] -8.1% | [4] -9.95% | [5] -22.1% | [6] -7%

OC(CCN1CCC2CCC(C2)C1)(c1ccccc1)c1ccco1 (configuration not stated)
inactive: [1] 7.75% | [2] -3.15% | [3] -5.25% | [4] -15.6% | [5] -0.05% | [6] -4.75%

COc1ccccc1NC(=O)C(/C=N/C(N)=S)=C(\C)O
inactive: [1] -20.1% | [2] -6.5% | [3] -33.1% | [4] 7.6% | [5] -3.65% | [6] -14.4%

COC(=O)NC1CCCCC1
inactive: [1] -2.5% | [2] -13.8% | [3] -4.6% | [4] 20.6% | [5] -8.2% | [6] -6.35%

O=C(O)COc1cccc(O)c1
inactive: [1] -26.4% | [2] -24.2% | [3] -39.6% | [4] -13.1% | [5] -27.9% | [6] -20.1%

NNC(=O)C1CCC(=O)N1S(=O)(=O)c1ccccc1 (configuration not stated)
inactive: [1] -14% | [2] -12.1% | [3] -22% | [4] 8.95% | [5] -2.25% | [6] -25.6%

CCOc1c(N=Nc2ccc(Cl)cc2Cl)c(C)nn1C(N)=S
inactive: [1] -16.2% | [2] 0.15% | [3] 11.1% | [4] -43.8% | [5] -24.2% | [6] 17.5%

CCSCCNC(=O)NS(=O)(=O)c1ccc(C)cc1
inactive: [1] 4.85% | [2] -0.75% | [3] -6.45% | [4] 1.55% | [5] -11.4% | [6] 14%

Nc1ccc(N(S(=O)(=O)c2ccccc2)S(=O)(=O)c2ccccc2)nc1
inactive: [1] 27.4% | [2] 6.3% | [3] 11.1% | [4] -4.45% | [5] 2.25% | [6] 17.7%

CN(C)CCCNc1ccc([N+](=O)[O-])c2nc3ccccc3c(N)c12
inactive: [1] -2.1% | [2] -64.7% | [3] 6.45% | [4] -0.5% | [5] -11.4% | [6] 65.6%

CSc1ccc2c(cc1=O)[C@@H](NC(C)=O)CCc1cc(O)c(O)c(O)c1-2
inactive: [1] 7.1% | [2] 12.3% | [3] 18.1% | [4] 4.85% | [5] 17.4% | [6] 22.8%

Cc1ccc(Nc2ncnc3sc(SCc4ccccc4)nc23)cc1
inactive: [1] -34.5% | [2] -20.4% | [3] -24.2% | [4] 3.75% | [5] -24.6% | [6] -28.1%

COC(=O)C(NC(=O)C(CC(=O)OC(C)(C)C)NC(=O)OC(C)(C)C)C(O)c1ccccc1 (configuration not stated)
inactive: [1] -35.6% | [2] -23.9% | [3] -22.4% | [4] -0.75% | [5] -27.6% | [6] -0.85%

Cc1c(C)c2ccc(OC(C)C(=O)O)cc2oc1=O (configuration not stated)
inactive: [1] -10.9% | [2] 0.8% | [3] 22.2% | [4] 31.5% | [5] 10.1% | [6] 36%

CCOC(=O)C1C/C2=C(/CCCCCCCCCC2)SCCCS1 (configuration not stated)
inactive: [1] 4.35% | [2] 5.2% | [3] -9% | [4] 2.15% | [5] -13.7% | [6] -23.7%

Cc1ccc(C)c(N2C(=O)C(=O)C(c3nc4ccccc4s3)/C(=N/NC(=O)NN)C2=O)c1 (configuration not stated)
inactive: [1] 1.9% | [2] 14.1% | [3] -5.75% | [4] -2.55% | [5] -2.1% | [6] -16.9%

From PubChem BioAssay (NCI)
